Measurements taken from PubChem BioAssay AID1851 (National Center for Advancing Translational Sciences (NCATS), 2009).
Out of some 16,000 compounds screened, about 5,700 (36%) were called active. Another 24% or so got no clear call; they are omitted. The list shows a part of the results. A number with no mark means an inactive call. The call rests on the fitted dose curve; in most records, active means well fitted curve in the direction sought with a large enough effect; inconclusive means small, poorly fitted or top-dose-only effect, or effect the other way; inactive means no such curve, though single readings can be large or run the other way. Numbered stars: 1 amine (or outer) side, 2 acyl side, 3 side chain; on linkers, the order of the positions; unused ones are H or OH. Bridge positions count the residues as written; N and C are the ends. Square brackets hold non-standard residues; d marks the D form. Peptide text beside a SMILES is read from it. I, II: the chains in the order shown. Actinocin(9to1) = Cc1c2oc3c(C)ccc(C(=O)[*:1])c3nc-2c(C(=O)[*:2])c(N)c1=O; aThr = C[C@H](O)[C@H](N)C(=O)O; NMeV = CN[C@H](C(=O)O)C(C)C; Sar = CNCC(=O)O

The compounds below were run against Cytochrome P450 1A2 (Homo sapiens) (UniProt P05177) (assay: Cytochrome panel assay with activity outcomes). Conditions: recombinant CYP, pro-luciferin dealkylation, luminescence, p450-cyp1a2; series mostly up to 57.1 µM; activity, negative = inhibition: at the top concentration.
Sequence of Cytochrome P450 1A2 (Homo sapiens) (P05177 whole entry, looked up): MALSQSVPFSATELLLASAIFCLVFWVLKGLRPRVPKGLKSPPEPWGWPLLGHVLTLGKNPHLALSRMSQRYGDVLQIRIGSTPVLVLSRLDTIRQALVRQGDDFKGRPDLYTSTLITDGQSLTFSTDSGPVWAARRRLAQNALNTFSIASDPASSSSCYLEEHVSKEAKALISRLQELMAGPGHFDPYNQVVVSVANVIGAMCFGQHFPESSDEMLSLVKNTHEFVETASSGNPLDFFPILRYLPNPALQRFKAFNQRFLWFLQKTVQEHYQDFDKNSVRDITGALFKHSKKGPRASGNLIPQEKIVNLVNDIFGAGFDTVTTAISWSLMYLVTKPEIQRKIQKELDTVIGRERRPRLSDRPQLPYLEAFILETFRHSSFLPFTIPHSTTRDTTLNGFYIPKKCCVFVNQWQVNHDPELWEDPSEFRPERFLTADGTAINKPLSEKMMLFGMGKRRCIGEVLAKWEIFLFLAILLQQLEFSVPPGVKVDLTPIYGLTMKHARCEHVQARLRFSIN
On the % scale 0 is the no-effect control and ±100 the full control effect.

Compound	activity, negative = inhibition	AC50
O=C(O)c1cc(C(=O)C(=O)c2cc(C(=O)O)c(O)c3ccccc23)c2ccccc2c1O	-6.52% [at 11.4 µM]	–
Cc1ccccc1N1CCN(S(=O)(=O)C[C@@]23CC[C@H](C[C@H]2NC(=O)[C@@H](N)CCS(C)(=O)=O)C3(C)C)CC1	-1.31%	–
CC(=O)c1c(C(C)=O)c(C)n(NC(=O)c2ccccc2Cl)c1C	-23.6%	–
Cc1cccc(NC(=S)Nc2ccc(Br)cc2)c1	–	3.55 µM (active)
O=C(CSc1nnc2sc3ccccc3n12)NCc1ccco1	–	10 µM (active)
COC(=O)[C@@]1(Cc2ccc(F)cc2)[C@H]2c3cc(C(=O)N(C)C)n(Cc4ccc(C(F)(F)F)nc4)c3C[C@H]2CN1C(=O)c1ccccc1	-10.8%	–
c1nc(NCCN2CCOCC2)c2cc(-c3ccoc3)ccc2n1	–	12.6 µM (active)
Cc1ccc(S(=O)(=O)N[C@H](CO)C(=O)O)cc1	-12% [at 11.4 µM]	–
N#Cc1sc2nc(-c3cccs3)cc(-c3ccc(Cl)cc3)c2c1N	–	1.26 µM (active)
CCCCN(C(=O)NC(=O)Nc1ccccc1OCC)S(C)(=O)=O	–	20 µM (active)
COc1ccc(/C=N/n2c(C)nnc2C)c(OC)c1	–	14.1 µM (active)
COc1cc(C(=O)NCc2cccc3ccccc23)cc(Cl)c1OC	–	10 µM (active)
COC(=O)/C=C/CSC1=N/C(=C/c2ccc(-n3cncn3)cc2)C(=O)N1	–	1 µM (active)
COc1ccc(C2CC(=O)CC(=O)C2n2cncn2)cc1 (stereo not given)	-6.41%	–
O=C(COc1ccc2ccccc2c1)N1CCN(C(=O)c2cccnc2)CC1	-16%	–
COc1ccccc1N1CCN(CCN2C(=O)CC3(CCCC3)CC2=O)CC1	-12.8%	–
Cc1cnc(NC(=O)CSc2ccc(Cl)cc2)s1	–	3.16 µM (active)
CC(=O)Nc1ccc(N2C(=O)CSC2c2c(F)cccc2Cl)cc1 (stereo not given)	-0.57%	–
O=C(O)CN=C1NC2(CCCC2)Cc2ccccc21	3.63%	–
CCCSc1cc(N2CCCC2)nc(-c2ccccc2)n1	–	0.631 µM (active)
O=c1[nH]c2ccccc2c2ccccc12	–	0.251 µM (active)
CC(=O)c1cnc2c(C(=O)O)cnn2c1C	2.54%	–
CCCCNc1ccc(C(=O)OCCOCCOCCOCCOCCOCCOCCOCCOCCOC)cc1	3.14% [at 25.6 µM]	–

Compound	activity, negative = inhibition	AC50
Cc1cc(C)cc(OCC(=O)NNC(=O)c2cc(C)[nH]n2)c1	-6.86%	–
O=C(OC1CCN(c2ncc(C(F)(F)F)cc2Cl)CC1)c1cccc(C(F)(F)F)c1	-26.7%	–
CCCCn1c(=N)n(CC(=O)c2ccco2)c2ccccc21	–	8.91 µM (active)
COCC(=O)N1CCC2(CC1)CCN(c1ncccn1)CC2	1.86%	–
COc1ccc2[nH]cc(CCNc3ncncc3-c3c(C)noc3C)c2c1	–	12.6 µM (active)
CCOC(=O)CSc1cc(CS(=O)c2ccc(Cl)cc2)nc(-c2ccccc2)n1 (stereo not given)	–	10 µM (active)
CN1CCN(c2ccc([N+](=O)[O-])cc2C(=O)N2CCOCC2)CC1	-4.87%	–
Cc1cc(C=O)c(C)n1-c1ccc(NC2CCCC2)c([N+](=O)[O-])c1	–	0.447 µM (active)
CCCn1cnc2c(SCC(=O)O)nc(N)nc21	1.5% [at 11.4 µM]	–
CC(=O)NCCNc1ncncc1-c1ccccc1C(F)(F)F	-19.2%	–
CN1C2C=C(N(CCc3c[nH]c4ccccc34)C(=O)c3ccc(Cl)cc3)CC1CC2 (stereo not given)	14.6%	–
COCCn1c(=O)c(-c2ccc(F)cc2)nc2cnc(N(C)C)nc21	–	2 µM (active)
COc1cc(/C=C\c2ccc(OC)cc2OC)cc(OC)c1	–	0.794 µM (active)
O=C(CSc1nc2ccc([N+](=O)[O-])cc2s1)c1ccc2ccccc2c1	–	3.16 µM (active)
COc1cc2nc(SCc3ccc(Cl)cc3Cl)n(Cc3cccs3)c(=N)c2cc1OC	–	5.01 µM (active)
CC(C)OC(=O)C(C)(C)Oc1ccc(C(=O)c2ccc(Cl)cc2)cc1	–	5.01 µM (active)
COc1ccc(CNc2cc(-c3ccoc3)ncn2)c(OC)c1	–	15.8 µM (active)
Nc1cc(Cl)nc(N/N=C/c2ccccc2[N+](=O)[O-])n1	–	2 µM (active)
O=C(c1ccc(N2CCCCC2)c([N+](=O)[O-])c1)N(Cc1ccccc1)c1ccccn1	–	14.1 µM (active)
COc1ccc(N2C(=O)CCC(C(=O)Nc3ccccn3)C2c2ccc(OC)c(OC)c2)cc1 (stereo not given)	-26.4%	–
CC(=O)OC1COC(N2CCc3cc([N+](=O)[O-])ccc32)C(OC(C)=O)C1OC(C)=O (stereo not given)	0.819%	–
COc1cccc(-c2cc(NCc3ccccc3)ncn2)c1	–	2 µM (active)
OC[C@@H](O)CNc1ncnc2ccccc12	-18.7% [at 11.4 µM]	–

Compound	activity, negative = inhibition	AC50
OCCCCNCc1ccc(OCc2ccccc2Cl)cc1	–	5.01 µM (active)
COc1cc(/C=C2/C(=N)N3OC(C)=CC3=NC2=O)ccc1OCCOc1ccc(C)cc1	-8.75%	–
O=C(CCOc1ccccc1)Nc1ccccc1	–	8.91 µM (active)
CC(C)C(O)(C(C)C)C(C)C	-8.65% [at 11.4 µM]	–
Cc1ccc(CS(=O)(=O)CCC(=O)NCc2ccccn2)cc1	-11%	–
Cc1cnc(CNc2ncnc3ccc(-c4ccccc4CN(C)C)cc23)cn1	-18.6%	–
CC(C)(C)C(=O)N(CCN(C(=O)C(C)(C)C)c1ccccc1)c1ccccc1	-6.47%	–
Cc1cccc([C@@H]2CN(C)CCc3c2cc(O)c(O)c3Cl)c1	-2.57%	–
CCOC(=O)c1c(C)oc2c1cc(O)c1ccccc12	–	0.0631 µM (active)
COc1ccc(NC(=O)C2(c3ccc(NC(=O)c4ccc(C)cc4)cc3)CCCC2)cc1	5.17%	–
COc1ccc2[nH]cc(CCNc3nc(-c4cccnc4)nc4ccccc34)c2c1	–	0.501 µM (active)
Cc1c2oc3c(C)ccc(C(=O)N[C@@H]4C(=O)N[C@@H](C(C)C)C(=O)N5CCC[C@@H]5C(=O)N(C)CC(=O)N(C)[C@@H](C(C)C)C(=O)O[C@H]4C)c3nc-2c(C(=O)N[C@@H]2C(=O)N[C@@H](C(C)C)C(=O)N3CCC[C@@H]3C(=O)N(C)CC(=O)N(C)[C@@H](C(C)C)C(=O)O[C@H]2C)c(N)c1=O (I: [aThr]V[dP][Sar][NMeV] / II: [aThr]V[dP][Sar][NMeV]; ester I:1-I:C, II:1-II:C; linker I:N-II:N via Actinocin(9to1))	-34.7%	–
COc1ccc(NC(=O)c2cc3n(n2)C(C(F)(F)F)CC(c2ccc4c(c2)OCO4)N3)cc1OC (stereo not given)	-4.17%	–
CCc1nc(SCC(=O)NNC(=O)C2CCCCC2)c2ccccc2n1	1.59%	–
CC(C)=NOCc1ccc(-c2cc(-c3ccccc3)no2)cc1	-4.03% [at 11.4 µM]	–
Cc1cc(C)n(CC(=O)N/N=C/c2ccco2)n1	-5.36%	–
CCN(CC)CCc1nc(-c2ccccc2)no1	–	5.01 µM (active)
CCc1ccc(Nc2ncccc2C#N)cc1	–	1.26 µM (active)
Cc1cc(C)nc(NC(=O)CCCC(=O)O)c1	-5.89%	–
O=c1c(-c2cccc(F)c2)nc2cncnc2n1-c1ccccc1	–	10 µM (active)
CCN1C(=O)/C(=C/C=C2/SCCN2C)SC1=S	–	1 µM (active)
COc1cccc(-c2cc(C(F)(F)F)nc(N3CCN(c4ccccc4)CC3)n2)c1	–	12.6 µM (active)
CC(=O)Nc1ccc(-c2cc(-c3ccc(NC(C)=O)cc3)nc(-c3ccccc3)n2)cc1	2.96%	–

Compound	activity, negative = inhibition	AC50
O=C(NNC(=O)c1ccncc1)c1ccncc1	-7.18% [at 11.4 µM]	–
C[C@@H]1CCCN(C[C@@H](O)CN2CCCc3ccccc32)C1	-10.7% [at 11.4 µM]	–
O=c1c(-c2cccc(Cl)c2)nc2cncnc2n1C1CC1	–	0.631 µM (active)
COc1ccc(CN(CCC#N)C(=S)NC(=O)c2ccccc2)cc1	–	5.01 µM (active)
Cc1nc(NC(=O)c2ccccc2)sc1-c1csc(Nc2cccc(F)c2)n1	–	11.2 µM (active)
COC(=O)[C@@]1(Cc2ccccc2)[C@H]2c3cc(C(=O)N4CCCC4)n(Cc4ccccn4)c3C[C@H]2CN1C(=O)c1ccccc1	-15.4%	–
O=C(NN=C1c2ccccc2-c2ccccc21)c1ccccn1	–	0.501 µM (active)
Cc1cc(C2C(C#N)=C(N)Oc3n[nH]c(C)c32)c(C)s1 (stereo not given)	–	15.8 µM (active)
CO[C@@H]1COC(=O)C/C=C\[C@H](C)[C@H](OC)COC(=O)[C@H]2CCCN2C(=O)C/C=C\[C@H]1C	1.02% [at 11.4 µM]	–
COn1c(SC(C)C)nc2ccccc2c1=O	–	0.708 µM (active)
CC[C@]1(O)C[C@H]2CN(CCc3c([nH]c4ccccc34)[C@](C(=O)OC)(c3cc4c(cc3OC)N(C=O)[C@H]3[C@@](O)(C(=O)OC)[C@H](OC(C)=O)[C@@]5(CC)C=CCN6CC[C@]43[C@H]65)C2)C1	-7.42%	–
COc1cc(/C=N\Nc2nc3ccccc3[nH]2)cc(OC)c1OC	–	10 µM (active)
O=C(COc1ccccc1-c1ccccc1)N/N=C/c1cccc2ccccc12	–	0.794 µM (active)
Cc1cc(N2C(=O)C(O)=C(C(=O)c3ccco3)C2c2ccc(O)cc2)no1 (stereo not given)	-3.33%	–
O=C(Nc1cccc(F)c1)Nc1ccccn1	–	2 µM (active)
Cc1ncn(-c2ccccc2O)c1C	–	0.794 µM (active)
CN(C)CCCn1c2c3ccccc3ccc2c2oc(=O)c3ccccc3c21	–	0.316 µM (active)
CCCc1cc2c(cc1NC(=O)c1ccccc1C)OCO2	–	2.24 µM (active)
CC(=O)NCCNc1ncnc2ccc(-c3cccc(NS(C)(=O)=O)c3)cc12	–	15.8 µM (active)
COCCNC(=O)c1cc(-c2cccc(OC)c2)on1	–	12.6 µM (active)
Clc1cc2c(c(CSC3=NCN(CC4CC4)CN3)c1)OCOC2	–	3.16 µM (active)
